Potency data for 99 compounds are collected here from PubChem BioAssay AID686978 (National Center for Advancing Translational Sciences (NCATS), 2013).

SMILES strings stand for the structures. Screen size: about 420,000 compounds; about 64,000 (15%) were called active. Another 27% or so got no clear call; they are omitted. Calls come from the whole dose curve; as a rule, active = well fitted inhibition curve with a large enough effect; inconclusive = small, poorly fitted or top-dose-only effect; inactive = flat fitted curve, though single readings scatter. These entries were drawn from the full list. Where a call stands in place of a potency, no number is given.
Potency is the fitted concentration of half-maximal effect.

The test is described as follows: qHTS for Inhibitors of human tyrosyl-DNA phosphodiesterase 1 (TDP1): qHTS in cells in absence of CPT. Note: nearly all actives have a fitted effect of over 55% in size. Particulars: DT40 Tdp1-/- hTDP1 cells, no CPT, ATP luminescence, 48 h; activity change, negative = growth inhibition: at 46.2 µM (top of the series). The method in brief: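 Chicken DT40 Tdp1-/- cells stably complemented with human TDP1 were seeded at 400 cells/well with DMSO in place of 20 nM camptothecin. After compound pinning, cells grew at least 48 hr at 37 °C; viability read by CellTiter-Glo luminescence.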
Regarding `O=C(NCCCN1CCCCC1)C1CCCN(c2ncnc3c2nc2n3CCCCC2)C1` (centres undefined), the Potency result was “inactive”.

Regarding `Cn1c(SCC(=O)Nc2ccc(Cl)cc2)nc(O)cc1=O`, the Potency result is “inactive”.

Regarding `Cc1csc(=O)n1CCC(=O)OCC(=O)NNC(=O)c1ccc(Br)cc1`, the Potency entry is “inactive”.

Regarding `CN(CCC(=O)Nc1cc(S(=O)(=O)N(C)C)ccc1Cl)CC(=O)Nc1ccc(F)cc1`, the Potency result was “inactive”.

On to `C=CCOC(=O)N1CCC2CC1c1cc(-c3ccc(OC)cc3)ccc12` (centres undefined), for which the Potency is 16.4 µM (active).

With `CC1CCN(C(=S)c2cccc(O)c2)CC1`, the Potency result was “inactive”.

With `CN1CCN(NC(=O)c2ccc(S(=O)(=O)N3CCCCCC3)cc2)CC1`, the Potency entry was “inactive”.

Consider `COC(=O)C(C)N=Cc1ccccc1` (centres undefined), for which the Potency entry was “inactive”.

Turning to `COCc1nnc(NC(=O)c2ccc3c(c2)OCO3)s1`, the Potency entry is “inactive”.

`COC(=O)[C@@H]1CC(O)CN1C(=O)C12CC3CC(CC(C3)C1)C2` (some centres undefined): the Potency entry was “inactive”.

For the compound `Cc1ccn2c(Nc3ccc4c(c3)OCCO4)c(-c3ccc(C)s3)nc2c1`, the Potency result is “inactive”.

Take `CCOc1ccc(N(CC(=O)Nc2ccccc2F)S(=O)(=O)c2c(C)[nH]c(=O)[nH]c2=O)cc1`: the Potency result was “inactive”.

With `CCCCc1nccn1CCn1ccnc1CCCC`, the Potency result is “inactive”.

Take `Cn1c(SCc2nc3ccccc3s2)nnc1-c1ccc2c(c1)OCO2`: the Potency result was “inactive”.

For the compound `CCCn1nc(C(=O)OCc2nc(N)nc(Nc3ccccc3C)n2)c2ccccc2c1=O`, the Potency entry is “inactive”.

Regarding `COc1ccc(CCNC(=O)NS(=O)(=O)c2ccc(C)cc2)cc1OC`, the Potency entry was “inactive”.

With `Cc1ccc(-c2c[n+](CC(=O)Nc3ccccc3)c3n2CCC3)cc1`, the Potency is 11.6 µM (active).

For the compound `COc1ccc(C(=O)NC(=S)NNC(=O)CCc2ccccc2)cc1`, the Potency is 6.51 µM (active).

On to `O=C(OCC(=O)N1CCCCCC1)c1cnc(Cl)c(Cl)c1`, for which the Potency entry was “inactive”.

Turning to `CCOC(=O)C1=C(c2ccccc2)N=C2SCC(=O)N2C1c1ccc(O)c(OC)c1` (centres undefined), the Potency result was “inactive”.

With `Cc1cccc(CSc2nnc(NC(=O)CSc3nnc(C)s3)s2)c1`, the Potency entry is “inactive”.

Turning to `CCN1CCN(c2ccc(/C=C/c3ccnc4ccccc34)cc2)CC1`, the Potency was 17.8 µM (active).

As for `CCN1CCCC1CNC(=O)c1cc2cc(OC)c(OC)cc2[nH]1` (centres undefined), the Potency result was “inactive”.

With `COCC(=O)N1CCC2(CCCN(c3ccccc3)C2)CC1`, the Potency result is “inactive”.

With `COCCOC(=O)c1[nH]c2c(c1C)C(=O)CC(c1ccc(OC)cc1)C2` (centres undefined), the Potency result is “inactive”.

`Cc1coc2c1c(C)cc1oc(=O)c(CC(=O)NCC(=O)N[C@H](C(=O)O)C(C)C)c(C)c12`: the Potency entry is “inactive”.

Consider `O=C(O)CCC(=O)O`, for which the Potency entry was “inactive”.

Consider `C/C(=N\Nc1ccc(Cl)nn1)c1ccccc1O`, for which the Potency was 0.58 µM (active).

For `CC(C)c1c(O)nc(SCCOc2ccc(Cl)cc2)[nH]c1=O`, the Potency entry is “inactive”.

`COc1cccc(NC(=O)c2ccc(Cn3cc([N+](=O)[O-])cn3)o2)c1`: the Potency entry was “inactive”.

Regarding `CNc1nc(SC)nc(N(C#N)CC(=O)OC)n1`, the Potency result is “inactive”.

As to `Cc1cccc(C(C)C)c1NC(=O)COC(=O)C1CC(=O)N(Cc2ccccc2)C1` (centres undefined), the Potency result was “inactive”.

Turning to `COc1ccc(CC(=O)Nc2c(C(N)=O)oc3ccccc23)cc1`, the Potency result was “inactive”.

With `Cc1cccc(C(=O)OC(C)CN2CCN(C)CC2)c1` (centres undefined), the Potency entry was “inactive”.

Turning to `Cn1c(C(=O)NCCc2ccsc2)cc2c(=O)n(C)c3ccccc3c21`, the Potency is 16.4 µM (active).

Regarding `CCOc1ccc(C(C)=O)cc1COC(=O)CNC(=O)c1cccs1`, the Potency entry was “inactive”.

As to `COc1ccccc1CNS(=O)(=O)c1c(C)[nH]c(C)c1C(=O)N1CCCCC1`, the Potency result was “inactive”.

On to `Cc1ccc(C(=O)Nc2nc(-c3ccccc3)ns2)cc1`, for which the Potency entry was “inactive”.

For `CCOC(=O)c1c(NC(=O)CSc2nccc(=O)[nH]2)sc(C)c1C`, the Potency entry is “inactive”.

Consider `C/C(=N/NC(=S)Nc1ccccc1)c1ccc2c(c1)OCO2`, for which the Potency was 0.517 µM (active).

On to `COc1ccc(C2=NN(C(=O)CCC(=O)O)C(c3cccs3)C2)cc1OC` (centres undefined), for which the Potency entry is “inactive”.

`CC(=O)c1ccc(NC(=O)N[C@@H](Cc2ccccc2)C(=O)O)cc1`: the Potency entry is “inactive”.

Consider `COc1ccc(CCNC(=O)COC(=O)/C=C/c2cccs2)cc1OC`, for which the Potency entry is “inactive”.

Consider `Cc1ccc2nc(-c3ccncc3)cc(C(=O)Nc3ccc(OC(F)F)cc3)c2c1`, for which the Potency is 9.2 µM (active).

With `O=C(CSCc1ccccc1)Nc1ccccc1`, the Potency entry was “inactive”.

Take `CCC1Oc2ccc(Cl)cc2N(CC(=O)O)C1=O` (centres undefined): the Potency result is “inactive”.

Regarding `CC(C)Cn1c(=O)c2ccccc2n2c(CCC(=O)N3CCN(c4cccc(Cl)c4)CC3)nnc12`, the Potency was 7.31 µM (active).

`Cc1nnc(SC(C(=O)c2ccccc2)c2ccccc2)[nH]c1=O` (centres undefined): the Potency entry was “inactive”.

`CCOc1ccccc1CN1CCN(C2CCC2)CC1CCO` (centres undefined): the Potency result was “inactive”.

Take `CCN(CC)CCCN=C(N)N`: the Potency result is “inactive”.

Consider `CCc1nn(CCCC(=O)NC(C)c2ccccc2)c(=O)c2cc3occc3n12` (centres undefined), for which the Potency result is “inactive”.

For the compound `C1=C(N2CCOCC2)/C(=C/c2nc3ccccc3[nH]2)CC1`, the Potency is 23.1 µM (active).

For `COCC(=O)Nc1c(I)c(C(=O)NCC(O)CO)c(I)c(C(=O)N(C)CC(O)CO)c1I` (centres undefined), the Potency entry was “inactive”.

On to `C=CCNC(=O)c1csc(-c2ccccc2)n1`, for which the Potency result is “inactive”.

In the case of `C[C@@H]1CN([C@H](C)CO)C(=O)CCCn2nncc2CO[C@@H]1CN(C)C(=O)OCc1ccccc1`, the Potency entry is “inactive”.

Consider `NC(=O)C1CCN(C(=O)/C(=C/c2ccco2)NC(=O)c2ccccc2)CC1`, for which the Potency entry was “inactive”.

For `CCCC[C@@H]1CN=C(N)N1CCc1cc(C(F)(F)F)cc(C(F)(F)F)c1`, the Potency was 1.3 µM (active).

On to `CC(=O)c1c(OCC(=O)N(C)C2CCCCC2)ccc2c(C)cc(=O)oc12`, for which the Potency entry was “inactive”.

Take `O=C(NCc1ccc2c(c1)OCO2)c1ccc2c(c1)C(=O)N(CC1CCCO1)C2=O` (centres undefined): the Potency result is “inactive”.

For `CC(C)Cn1cnc2c1c(=O)n(CC(O)c1ccccc1)c(=O)n2CC(C)C` (centres undefined), the Potency entry was “inactive”.

For `O=C(Nc1nncs1)c1cccc(S(=O)(=O)N2CCCCC2)c1`, the Potency result is “inactive”.

For the compound `CC(C)(C)OC(=O)N1CCC(C(=O)NNC(=O)c2ccc(Cl)cc2Cl)CC1`, the Potency entry was “inactive”.

For the compound `CCOc1ccccc1N(CC(=O)NC1CCCCC1)C(=O)CCCC(=O)Nc1ccccn1`, the Potency entry is “inactive”.

Consider `CC(=NNC(N)=O)C1CC2CCC1CC2` (centres undefined), for which the Potency result is “inactive”.

Turning to `CCOc1ccc2nc(NC(=O)c3cc([N+](=O)[O-])ccc3N3CCOCC3)sc2c1`, the Potency was 18.4 µM (active).

Turning to `COc1cc(/C=N/Nc2ccc(C)cc2)cc(Br)c1O`, the Potency entry was “inactive”.

As to `CN(C)S(=O)(=O)c1cc(NC(=O)CN2C(=O)NC3(CCCc4ccccc43)C2=O)ccc1Cl` (centres undefined), the Potency was 14.6 µM (active).

For `CC(=O)Nc1ccc2nc(SCCOc3cc(C)cc(C)c3)sc2c1`, the Potency was 16.4 µM (active).

In the case of `CC1CCCN(C(=O)CN2C(=O)c3ccccc3S2(=O)=O)C1` (centres undefined), the Potency entry is “inactive”.

`O=C(NCc1cccs1)c1ccc(Br)o1`: the Potency result is “inactive”.

With `CCOc1ccc(C2C(C(=O)O)c3ccccc3C(=O)N2CCN2CCOCC2)cc1` (centres undefined), the Potency entry was “inactive”.

`Cc1sc2nc(SCCO)n(-c3ccccc3)c(=O)c2c1C`: the Potency is 13 µM (active).

As to `CCOC(=O)c1cnc(COc2ccccc2Cl)[nH]c1=O`, the Potency result was “inactive”.

For the compound `COc1cc(C(=O)N2CCN(C3CCC(C)CC3)CC2)cc(OC)c1OC` (centres undefined), the Potency result is “inactive”.

For the compound `CCCCC(O)C1=C[N+](=O)CC=C1` (centres undefined), the Potency result was “inactive”.

`CC1(C(=O)NS(=O)(=O)c2ccccc2)CCN1C(=O)C1CCCCC1` (centres undefined): the Potency result is “inactive”.

On to `CCOC(=O)c1cc(-c2ccccc2)n(-c2cccc(C(=O)Nc3cc(OC)cc(OC)c3)c2)c1C`, for which the Potency entry was “inactive”.

Turning to `O=C(Nc1cc(C(F)(F)F)ccc1Cl)c1cc(C2CC2)on1`, the Potency entry was “inactive”.

`C=CCn1c(SCC(=O)Nc2ccc(NC(C)=O)cc2)nc2sc(C)c(C)c2c1=O`: the Potency entry is “inactive”.

For the compound `CSc1nnnn1-c1c(C)cc(C)cc1C`, the Potency result was “inactive”.

On to `CCCOc1ccc(/C(O)=C2/C(=O)C(=O)N(CCN(C)C)C2c2ccc(OC)c(OC)c2)cc1` (centres undefined), for which the Potency entry was “inactive”.

As to `O=S(=O)(c1ccc(Cl)cc1)c1nc(-c2ccco2)oc1N1CCCCC1`, the Potency was 23.1 µM (active).

As for `Cc1ccc(CNC(=O)COc2ccc(S(=O)(=O)NC(C)C)cc2)cc1`, the Potency entry is “inactive”.

Regarding `CCOC(=O)C1=C(C)NC(SC)=NC1c1ccccc1` (centres undefined), the Potency result was “inactive”.

Take `O=C(CN1CCN(c2ccccc2)CC1)Nc1ccc(F)cc1`: the Potency entry was “inactive”.

On to `CCC(=O)Nc1ccccc1N1CCN(S(C)(=O)=O)CC1`, for which the Potency entry was “inactive”.

With `Cc1nc2nc(COc3ccccc3)[nH]n2c(=O)c1C`, the Potency result is “inactive”.

`Cc1ccc(NCc2n[nH]c(=S)n2-c2ccccc2)cc1Cl`: the Potency result is “inactive”.

Take `Clc1ccc(CSc2nnc([C@@H]3CCCN3)o2)cc1`: the Potency entry is “inactive”.

In the case of `CS(=O)(=O)N1CCC2(CC1)CN(Cc1cc(C(F)(F)F)cc(C(F)(F)F)c1)C2`, the Potency entry is “inactive”.

For `CC(C)(C)OC(=O)N1CCC(c2c(C(=O)N3CCN(c4cccc(Cl)c4)CC3)cnn2-c2cccc(Cl)c2)CC1`, the Potency was 9.2 µM (active).

`COC(=O)c1nc(NC(=O)c2ccc(Cl)cc2)n[nH]1`: the Potency result was “inactive”.

With `COCCNC(=O)c1ccccc1NS(=O)(=O)c1ccc(C)c([N+](=O)[O-])c1`, the Potency entry was “inactive”.

As for `O=C(O)c1cc(S(=O)(=O)N(Cc2ccccc2)c2ccccc2)ccc1Cl`, the Potency entry was “inactive”.

Turning to `NC(Cc1ccccc1)c1csc(Nc2cc(Oc3ccccc3)ncn2)n1` (centres undefined), the Potency was 16.4 µM (active).

Regarding `COc1ccc(NC(=O)Cn2c(=O)n(Cc3ccc(C(=O)NCc4ccccc4Cl)cc3)c(=O)c3ccccc32)cc1`, the Potency entry was “inactive”.

Turning to `COCCCNC(=O)Cn1cc(/C=C(\C#N)C(=O)N2CCN(c3ccccc3)CC2)c2ccccc21`, the Potency entry was “inactive”.

Consider `CCOC(=O)C1(C)NC(c2ccco2)C2C(=O)N(c3ccccc3)C(=O)C21` (centres undefined), for which the Potency result was “inactive”.

For `O=C(OCC(=O)N1CCCCCC1)c1ccc(Br)c(S(=O)(=O)N2CCOCC2)c1`, the Potency result is “inactive”.
